Results on 17 compounds are retold here after PMC5540273 (PLoS ONE, 2017).

Molecules are shown by their SMILES.

Some test systems named below: CSK; CSNK1A1L; CSNK1A1; CSNK1D; CSNK1E; CSNK1G1; CSNK1G2; CSNK1G3; CSNK2A1; CSNK2A2.
Common to all, as to conditions: concentration: 1 μM, replicates: in singlicate; n = 1
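Also: KINOMEscan kinase panel screen.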

As to `CCc1ccc(-c2ccc3c(c2)-c2n[nH]cc2S(=O)(=O)N3C)cc1`, the “%Inh” value in the assay on CSK turned out to be 0%; with CSNK1A1L, 0%; in the assay on CSNK1A1, 0%; in the assay on CSNK1D, 32%; in the assay on CSNK1E, 0%; with CSNK1G1 it was 0%. Besides, the “%Inh” value in the assay on CSNK1G2, in the assay with CSNK1G3, in the assay with CSNK2A1 and in the assay with CSNK2A2 was 0% throughout.

Turning to `FC(F)(F)c1ccccc1-c1cc(-c2c[nH]nc2-c2ccccn2)ccn1` [GW679396], the “%Inh” value in the assay with CSK is recorded as 0%; with CSNK1A1L, 3%; with CSNK1A1, 0%; with CSNK1D, 36%; in the assay on CSNK1E it was 23%; with CSNK1G1 it was 16%. For the same compound, the “%Inh” value in the assay on CSNK1G2 is 0%; in the assay with CSNK1G3, 24%; in the assay with CSNK2A1, 7%; in the assay with CSNK2A2, 17%.

In the case of `CC(C)c1cc(-c2ccc3c(N)n[nH]c3c2)nc(N)n1` [GSK2250882], the “%Inh” value in the assay with CSK was found to be 0%; in the assay with CSNK1A1L it was 0%; with CSNK1A1 it was 0%; in the assay with CSNK1D it was 0%; in the assay on CSNK1E, 7%; in the assay with CSNK1G1, 10%. The “%Inh” value in the assay on CSNK1G2 amounted to 0%; in the assay on CSNK1G3, 25%; in the assay with CSNK2A1, 0%; in the assay with CSNK2A2, 10%.

`O=C(Nc1n[nH]c2nc(-c3cccs3)c(Br)cc12)C1CCCC1` [SB-743341]: the “%Inh” value in the assay with CSK is on record as 9%; with CSNK1A1L it was 13%; in the assay with CSNK1A1, 27%; in the assay with CSNK1D it was 0%; with CSNK1E, 0%; in the assay with CSNK1G1, 0%. Further, the “%Inh” value with CSNK1G2 is given as 0%; with CSNK1G3, 0%; in the assay with CSNK2A1 it was 10%; in the assay on CSNK2A2 it was 17%.

With `O=C1NC(=O)C(c2ccc(Cl)cc2)=C1Nc1ccc(O)cc1` [SB-340867], the “%Inh” value stood at 0% in the assay with CSK; 2% in the assay on CSNK1A1L; 0% in the assay with CSNK1A1; 0% with CSNK1D; 0% with CSNK1E; 0% with CSNK1G1. The “%Inh” value is on record as 0% with CSNK1G2, 32% in the assay on CSNK1G3, 0% with CSNK2A1 and 0% in the assay with CSNK2A2.

Take `CC(C)c1ccc(O)cc1Nc1ccnc2ccc(C(F)(F)F)cc12` [GW482059]: the “%Inh” value was 0% with CSK; 11% in the assay with CSNK1A1L; 0% with CSNK1A1; 0% in the assay on CSNK1D; 0% with CSNK1E; 0% in the assay with CSNK1G1. In addition, the “%Inh” value in the assay on CSNK1G2 was determined as 0%; in the assay on CSNK1G3 it was 9%; with CSNK2A1, 7%; in the assay with CSNK2A2, 0%.

Consider `COc1cccc(CNC(=O)NC2CCN(c3ccnc(Nc4ccc(F)cc4)n3)C2)c1` (centres unmarked) [GSK1379723], for which the “%Inh” value with CSK came out at 0%; in the assay with CSNK1A1L, 21%; in the assay on CSNK1A1, 19%; in the assay on CSNK1D it was 4%; in the assay with CSNK1E, 11%; in the assay with CSNK1G1, 0%. The “%Inh” value is 0% with CSNK1G2, 16% with CSNK1G3, 0% in the assay with CSNK2A1 and 2% in the assay with CSNK2A2.

Take `CN1c2ccc(-c3ccc(C(N)=O)cc3)cc2-c2[nH]ncc2S1(=O)=O`: the “%Inh” value with CSK stood at 0%; in the assay on CSNK1A1L, 0%; in the assay on CSNK1A1, 3%; in the assay on CSNK1D it was 1%; with CSNK1E, 1%; with CSNK1G1, 0%. The “%Inh” value is recorded as 0% with CSNK1G2, 0% in the assay on CSNK1G3, 0% in the assay on CSNK2A1 and 1% with CSNK2A2.

`Cc1c(Cn2c3ccccc3n3c(=O)cc(N4CCOCC4)nc23)cccc1C(F)(F)F` [GSK2306394]: the “%Inh” value with CSK was 0%; in the assay on CSNK1A1L, 0%; with CSNK1A1 it was 19%; in the assay with CSNK1D, 10%; with CSNK1E it was 12%; in the assay on CSNK1G1 it was 9%. Moreover, the “%Inh” value with CSNK1G2 was determined as 43%; in the assay with CSNK1G3 it was 17%; in the assay on CSNK2A1, 6%; with CSNK2A2, 14%.

As to `COc1ccc(Nc2nccc(N3CCC(NC(=O)C(C)c4ccc(Cl)cc4)C3)n2)cc1` (centres unmarked) [GSK1379735], the “%Inh” value turned out to be 0% in the assay with CSK; 1% in the assay on CSNK1A1L; 10% in the assay on CSNK1A1; 0% with CSNK1D; 11% with CSNK1E; 0% in the assay on CSNK1G1. In addition, the “%Inh” value with CSNK1G2 came out at 0%; in the assay with CSNK1G3, 23%; with CSNK2A1, 12%; in the assay with CSNK2A2 it was 14%.

As for `CNc1nc(-c2ccc3c(N)n[nH]c3c2)cc(N2C[C@@H](C(=O)Nc3ccccc3)CC[C@H]2C)n1` [GSK2298859], the “%Inh” value stood at 0% with CSK; 6% in the assay on CSNK1A1L; 0% in the assay on CSNK1A1; 15% in the assay with CSNK1D; 36% in the assay with CSNK1E; 16% in the assay on CSNK1G1. The “%Inh” value in the assay with CSNK1G2 stood at 0%; in the assay on CSNK1G3, 28%; in the assay on CSNK2A1 it was 2%; with CSNK2A2 it was 3%.

On to `CC(=O)c1cccc(NC(=O)NC2CCN(c3ccnc(Nc4ccc(F)cc4)n3)C2)c1` (centres unmarked) [GSK1379710], for which the “%Inh” value amounted to 5% in the assay on CSK; 0% in the assay on CSNK1A1L; 0% in the assay on CSNK1A1; 27% with CSNK1D; 18% with CSNK1E; 12% in the assay on CSNK1G1. In addition, the “%Inh” value in the assay with CSNK1G2 is listed as 0%; in the assay on CSNK1G3 it was 25%; in the assay with CSNK2A1 it was 16%; in the assay on CSNK2A2 it was 15%.

Turning to `CC(=O)c1c(C)c2cnc(Nc3ccc(N4CCNCC4)cn3)nc2n(C2CCCC2)c1=O`, the “%Inh” value in the assay with CSK is listed as 0%; with CSNK1A1L, 0%; with CSNK1A1, 24%; with CSNK1D, 8%; in the assay with CSNK1E, 99.9%; in the assay with CSNK1G1, 0%. In addition, the “%Inh” value in the assay on CSNK1G2 stood at 0%; in the assay on CSNK1G3, 0%; in the assay with CSNK2A1, 0%; with CSNK2A2, 13%.

As for `Nc1nccc(-c2c(-c3ccc(F)cc3)ncn2C2CCN(Cc3ccccc3)CC2)n1` [SB-219980], the “%Inh” value in the assay with CSK was found to be 0%; in the assay with CSNK1A1L, 49%; with CSNK1A1 it was 95.1%; in the assay on CSNK1D, 94.1%; in the assay with CSNK1E, 99.4%; in the assay on CSNK1G1, 0%. In addition, the “%Inh” value in the assay with CSNK1G2 was found to be 0%; with CSNK1G3, 0%; in the assay on CSNK2A1, 0%; in the assay on CSNK2A2, 6%.

For `Cc1ccccc1-c1cc(-c2c[nH]nc2-c2ccccn2)ccn1` [GW680061], the “%Inh” value in the assay on CSK is on record as 0%; in the assay with CSNK1A1L it was 7%; in the assay on CSNK1A1, 12%; in the assay on CSNK1D, 24%; with CSNK1E, 16%; in the assay with CSNK1G1 it was 2%. Also, the “%Inh” value is 0% in the assay on CSNK1G2, 1% with CSNK1G3, 13% in the assay with CSNK2A1 and 0% with CSNK2A2.

In the case of `CS(=O)(=O)CCNCc1nc(-c2ccc3ncnc(Nc4ccc(OCc5ccccc5)c(Cl)c4)c3c2)cs1.Cl` [GW582764], the “%Inh” value in the assay with CSK is 0%; in the assay with CSNK1A1L, 9%; in the assay with CSNK1A1, 0%; with CSNK1D it was 10%; with CSNK1E, 15%; in the assay with CSNK1G1, 0%. Also, the “%Inh” value came out at 0% in the assay on CSNK1G2, 13% in the assay on CSNK1G3, 0% with CSNK2A1 and 0% with CSNK2A2.

For `CNc1cc(-c2ccc3c(N)n[nH]c3c2)nc(N)n1` [GSK2224810], the “%Inh” value with CSK amounted to 4%; in the assay with CSNK1A1L, 0%; with CSNK1A1, 8%; with CSNK1D, 9%; in the assay on CSNK1E, 12%; in the assay on CSNK1G1 it was 7%. Also, the “%Inh” value was 0% with CSNK1G2, 28% with CSNK1G3, 19% in the assay on CSNK2A1 and 22% in the assay with CSNK2A2.
